# Laboratory results taken from PubChem BioAssay (Tox21).
# Where “and” joins values, the source holds several entries; their conditions need not be identical. Equal values may be shown once. Results filed as inconclusive are left out. Where a call stands in place of a potency, no number is given. A structure can be active in one record and inactive in another. Calls of active or inactive are those of the source. Unless noted, calls come from the whole dose curve; as a rule, active = well fitted curve in the direction sought with a large enough effect in the repeat runs; inconclusive = weak or mixed curves; inactive = no such curve, though single readings can be large; an effect the other way counts as inactive or inconclusive. Residues, ends and D or L forms follow the SMILES beside them.
# Key:
# [1] = qHTS assay to identify small molecule antagonists of the estrogen receptor alpha (ER-alpha) signaling pathway using the BG1 cell line in the presence of 0.1 nM 17-beta-estradiol - cell viability counter screen (AID 1259241); note: nearly all actives have a fitted effect of over 40% in size; note: potency is the fitted concentration of half-maximal effect
# Outline: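 In this screen, hormone-deprived VM7Luc4E2 cells were seeded at 4,000 per well, dosed with compound and 0.1 nM estradiol final, and incubated 22 hr at 37C and 5% CO2; fluorogenic live-cell protease signal reported viability.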
# [2] = qHTS assay to identify small molecule antagonists of the androgen receptor (AR) signaling pathway using the MDA cell line in the presence of 0.5 nM R1881 - cell viability counter screen (AID 1259242); note: nearly all actives have a fitted effect of over 45% in size; note: potency is the fitted concentration of half-maximal effect
# Outline: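 Concentration-response screen of compounds for toxicity in MDA-kb2 reporter cells: 16 hr at 37C with 0.5 nM R1881, endpoint live-cell protease fluorescence measured in the reporter wells.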
# [3] = qHTS assay to identify small molecule phospholipidosis (PLD) inducers (AID 1259344; active = well fitted curve in the direction sought with a large enough effect; an effect the other way counts as inactive or inconclusive)
# Outline: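 After 4 h attachment on collagen I, HepG2 cells were dosed with compound alongside LipidTOX Red, kept 24 h at 37 C, fixed, and imaged for lamellar phospholipid pits.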
# [4] = qHTS assay to identify small molecule HDAC inhibitors (AID 1259364); note: potency is the fitted concentration of half-maximal effect;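 note: wild-type HCT-116 cells with endogenous class I/II HDAC activity; nearly all actives have a fitted effect of over 45% in size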
# Outline: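 Screening used wild-type human colon HCT-116 cells incubated overnight, dosed with compounds for 2 hours, and assayed with a homogeneous luminogenic HDAC I/II reagent for 30 minutes at room temperature.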
# [5] = qHTS assay to identify small molecule HDAC inhibitors - cell viability counter screen (AID 1259365); note: series mostly up to about 92 µM; nearly all actives have a fitted effect of over 50% in size
# Outline: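 Measured quantity is CellTiter-Glo luminescence from wild-type HCT-116 cells after compound incubation of 2hr at 37C, 5% CO2; reagent developed 30min at room temperature.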
# [6] = qHTS assay to identify small molecule agonists of the sonic hedgehog signaling (Shh) pathway - cell viability counter screen (AID 1259366); note: nearly all actives have a fitted effect of over 50% in size; note: potency is the fitted concentration of half-maximal effect
# Outline: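 In quantitative high-throughput format, 3T3 Gli1-Luc cells were exposed to compounds for 24hr and multiplexed for viability using CellTiter-Fluor, incubated 1hr at 37C before the fluorescence read.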
# [7] = qHTS assay to identify small molecule antagonists of the sonic hedgehog signaling (Shh) pathway - cell viability counter screen (AID 1259367); note: nearly all actives have a fitted effect of over 55% in size; note: potency is the fitted concentration of half-maximal effect
# Outline: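 Conditioned medium drove Shh signaling in 3T3 Gli1-Luc cells exposed to compounds at 37C and 5% CO2. Viability was determined from CellTiter-Fluor fluorescence, with reagent incubated 1 hr after 23 hr of treatment.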
# [8] = qHTS assay to identify small molecule agonists of the sonic hedgehog signaling (Shh) pathway (AID 1259368; calls by dose curve;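 note: NIH/3T3-derived 3T3Gli1-Luc cells carrying a stable Gli1-driven firefly luciferase reporter; series mostly up to about 92 µM; nearly all actives have a fitted effect of over 15% in size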)
# Outline: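 Hedgehog pathway agonism scored by increased firefly luciferase luminescence in 3T3Gli1-Luc cells treated 24 hr at 37 C; detection used a 30 min room-temperature reagent incubation.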
# [9] = qHTS assay to identify small molecule antagonists of the sonic hedgehog signaling (Shh) pathway (AID 1259369; calls by dose curve; note: nearly all actives have a fitted effect of over 45% in size; note: potency is the fitted concentration of half-maximal effect)
# Outline: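 NIH/3T3 stable Gli1-Luc clone, 2,000 cells/well, 4hr settle; cpd + conditioned medium 24hr; Luc reagent 30min RT; luminescence.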
# [10] = qHTS assay to identify small molecule agonists of the estrogen receptor beta (ER-beta) signaling pathway - cell viability counter screen (AID 1259380); note: nearly all actives have a fitted effect of over 30% in size; note: potency is the fitted concentration of half-maximal effect
# Outline: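 Measured: luminescence from CellTiter-Glo after 30 min at room temperature, added to wells already read for the LiveBLAzer FRET reporter (2 hr substrate); ER-beta-UAS-bla HEK293T cells had 16 hr compound treatment at 37C, 5% CO2.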
# [11] = qHTS assay to identify small molecule antagonists of the estrogen receptor beta (ER-beta) signaling pathway - cell viability counter screen (AID 1259382); note: nearly all actives have a fitted effect of over 55% in size; note: potency is the fitted concentration of half-maximal effect
# Outline: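 Readout: luminescence, CellTiter-Glo, same wells as bla assay. System: ER-beta-UAS-bla GripTite HEK293T, 2% charcoal-stripped FBS. Exposure: compounds plus 1nM 17-beta-estradiol, 16 hr, 37C.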
# [12] = qHTS assay to identify small molecule agonists or antagonists of the thyroid stimulating hormone receptor (TSHR) signaling pathway - wild type cell line counter screen (AID 1259384; calls by dose curve)
# Outline: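 Wild-type HEK293 cells were plated 18 h at 37 C/5% CO2, pin-dosed with compound plus Ro20-1724 medium, held 30 min at room temperature, then given cAMP-d2 and anti-cAMP-cryptate; fluorescence was read after 1 h. Fifteen concentrations, triplicate.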
# [13] = target: Thyrotropin receptor (Homo sapiens) (UniProt P16473); experiment: qHTS assay to identify small molecule antagonists of the thyroid stimulating hormone receptor (TSHR) signaling pathway (AID 1259385; calls by dose curve; note: nearly all actives have a fitted effect of over 20% in size)
# Sequence of Thyrotropin receptor (Homo sapiens) (P16473 whole entry, looked up): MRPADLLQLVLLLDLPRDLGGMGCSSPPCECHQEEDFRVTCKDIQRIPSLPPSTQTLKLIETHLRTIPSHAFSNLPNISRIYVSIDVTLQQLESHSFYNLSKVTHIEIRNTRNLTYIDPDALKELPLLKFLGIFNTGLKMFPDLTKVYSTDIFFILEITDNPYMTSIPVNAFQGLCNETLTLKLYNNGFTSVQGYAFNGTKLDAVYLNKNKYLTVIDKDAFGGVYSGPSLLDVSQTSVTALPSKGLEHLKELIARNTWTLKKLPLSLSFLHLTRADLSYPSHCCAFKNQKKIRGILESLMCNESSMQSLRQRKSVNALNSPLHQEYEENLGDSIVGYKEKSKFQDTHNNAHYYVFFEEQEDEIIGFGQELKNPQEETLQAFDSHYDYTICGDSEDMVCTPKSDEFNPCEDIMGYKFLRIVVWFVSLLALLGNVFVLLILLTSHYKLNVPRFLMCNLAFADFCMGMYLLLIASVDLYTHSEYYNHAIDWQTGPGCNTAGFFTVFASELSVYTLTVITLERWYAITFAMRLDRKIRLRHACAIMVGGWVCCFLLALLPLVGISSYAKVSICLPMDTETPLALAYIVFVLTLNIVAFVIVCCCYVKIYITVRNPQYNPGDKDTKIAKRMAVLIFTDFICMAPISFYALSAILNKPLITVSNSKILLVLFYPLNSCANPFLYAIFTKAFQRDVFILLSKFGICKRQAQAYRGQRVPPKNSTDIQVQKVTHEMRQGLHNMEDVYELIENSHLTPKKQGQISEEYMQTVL
# Outline: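 TSHR-HEK293 cells were plated and held 18 h at 37C/5% CO2, then given compound plus Ro20-1724 and stimulated with TSH at 1.5 ng/mL final. After 30 min at room temperature, cAMP was detected with cAMP-d2/anti-cAMP-cryptate (1 h) by fluorescence.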
# [14] = target: Estrogen receptor (Homo sapiens) (UniProt P03372); experiment: qHTS assay to identify small molecule antagonists of the estrogen receptor alpha (ER-alpha) signaling pathway using the BG1 cell line in the presence of 0.1 nM 17-beta-estradiol (AID 1259244); note: nearly all actives have a fitted effect of over 50% in size; note: potency is the fitted concentration of half-maximal effect
# Sequence of Estrogen receptor (Homo sapiens) (P03372 whole entry, looked up): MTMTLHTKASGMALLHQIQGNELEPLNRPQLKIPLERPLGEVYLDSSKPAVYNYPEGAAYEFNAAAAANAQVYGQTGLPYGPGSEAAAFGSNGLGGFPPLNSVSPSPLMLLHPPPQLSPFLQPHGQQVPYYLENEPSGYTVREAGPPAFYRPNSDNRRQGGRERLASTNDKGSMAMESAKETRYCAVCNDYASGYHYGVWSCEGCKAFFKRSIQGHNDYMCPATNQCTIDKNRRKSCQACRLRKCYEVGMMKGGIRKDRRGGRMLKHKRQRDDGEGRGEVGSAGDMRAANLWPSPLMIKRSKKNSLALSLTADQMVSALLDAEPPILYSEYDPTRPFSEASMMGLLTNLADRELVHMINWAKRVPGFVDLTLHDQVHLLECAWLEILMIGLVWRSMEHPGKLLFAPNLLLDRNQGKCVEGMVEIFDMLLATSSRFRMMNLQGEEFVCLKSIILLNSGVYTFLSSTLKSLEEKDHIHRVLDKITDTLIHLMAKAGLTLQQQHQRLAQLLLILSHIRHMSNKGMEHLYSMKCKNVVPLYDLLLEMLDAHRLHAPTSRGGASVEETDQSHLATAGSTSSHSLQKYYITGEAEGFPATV
# Outline: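 Compounds were tested against 0.1 nM (final) 17beta-estradiol in VM7Luc4E2 cells, which express full-length ER-alpha and an ERE-luciferase reporter; luminescence was recorded following 22 h exposure.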
# [15] = qHTS assay to identify small molecule agonists of the androgen receptor (AR) signaling pathway in the presence of an antagonist - cell viability counter screen (AID 1259379); note: nearly all actives have a fitted effect of over 25% in size; note: potency is the fitted concentration of half-maximal effect
# Outline: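 MDA-kb2 viability measured by CellTiter-Fluor fluorescence in the same wells as the luciferase signal; nilutamide 3.0uM final; 15-point compound titration; 16 hr at 37C.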
# [16] = target: Estrogen receptor beta (Homo sapiens) (UniProt Q92731); experiment: qHTS assay to identify small molecule agonists of the estrogen receptor beta (ER-beta) signaling pathway (AID 1259377; active = well fitted activation curve with a large enough effect in the signal ratio in the repeat runs, not every such curve was filed as active; the % refers to the signal ratio)
# Sequence of Estrogen receptor beta (Homo sapiens) (Q92731 whole entry, looked up): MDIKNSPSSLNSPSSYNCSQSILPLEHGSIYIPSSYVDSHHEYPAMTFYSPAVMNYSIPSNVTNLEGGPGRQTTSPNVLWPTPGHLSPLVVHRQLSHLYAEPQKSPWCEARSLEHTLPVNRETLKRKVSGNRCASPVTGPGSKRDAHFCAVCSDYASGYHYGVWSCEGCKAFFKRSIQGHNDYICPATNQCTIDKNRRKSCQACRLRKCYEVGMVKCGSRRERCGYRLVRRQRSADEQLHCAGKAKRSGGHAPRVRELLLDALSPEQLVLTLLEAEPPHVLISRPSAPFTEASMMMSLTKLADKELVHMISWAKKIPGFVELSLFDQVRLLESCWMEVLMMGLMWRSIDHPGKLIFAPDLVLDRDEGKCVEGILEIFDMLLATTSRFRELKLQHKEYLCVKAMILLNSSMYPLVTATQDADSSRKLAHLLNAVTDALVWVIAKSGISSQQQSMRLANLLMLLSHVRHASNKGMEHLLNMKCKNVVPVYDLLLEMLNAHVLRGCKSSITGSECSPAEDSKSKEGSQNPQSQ
# Outline: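 Reporter cells (HEK293T, ER-beta-UAS-bla) receive compounds or DMSO after a 6 hr pre-incubation. They then incubate 16 hr at 37C/5% CO2, and fluorescence from LiveBLAzer B/G substrate is measured after 2 hours at room temperature.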
# [17] = target: Estrogen receptor beta (Homo sapiens) (UniProt Q92731); experiment: qHTS assay to identify small molecule antagonists of the estrogen receptor beta (ER-beta) signaling pathway (AID 1259378; active = well fitted inhibition curve with a large enough effect in the signal ratio in the repeat runs, not every such curve was filed as active; the % refers to the signal ratio)
# Outline: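 ER-beta-UAS-bla HEK293T (GripTite) cells in 2% charcoal-stripped FBS medium were preincubated 6 hr at 37C, dosed with compound, then stimulated with 1 nM E2 (final) for 16 hr; beta-lactamase reporter read by B/G FRET fluorescence after 2 hr substrate loading.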
# [18] = target: Androgen receptor (Homo sapiens) (UniProt P10275); experiment: qHTS assay to identify small molecule antagonists of the androgen receptor (AR) signaling pathway using the MDA cell line in the presence of 0.5 nM R1881 (AID 1259243); note: nearly all actives have a fitted effect of over 50% in size; note: potency is the fitted concentration of half-maximal effect
# Sequence of Androgen receptor (Homo sapiens) (P10275 whole entry, looked up): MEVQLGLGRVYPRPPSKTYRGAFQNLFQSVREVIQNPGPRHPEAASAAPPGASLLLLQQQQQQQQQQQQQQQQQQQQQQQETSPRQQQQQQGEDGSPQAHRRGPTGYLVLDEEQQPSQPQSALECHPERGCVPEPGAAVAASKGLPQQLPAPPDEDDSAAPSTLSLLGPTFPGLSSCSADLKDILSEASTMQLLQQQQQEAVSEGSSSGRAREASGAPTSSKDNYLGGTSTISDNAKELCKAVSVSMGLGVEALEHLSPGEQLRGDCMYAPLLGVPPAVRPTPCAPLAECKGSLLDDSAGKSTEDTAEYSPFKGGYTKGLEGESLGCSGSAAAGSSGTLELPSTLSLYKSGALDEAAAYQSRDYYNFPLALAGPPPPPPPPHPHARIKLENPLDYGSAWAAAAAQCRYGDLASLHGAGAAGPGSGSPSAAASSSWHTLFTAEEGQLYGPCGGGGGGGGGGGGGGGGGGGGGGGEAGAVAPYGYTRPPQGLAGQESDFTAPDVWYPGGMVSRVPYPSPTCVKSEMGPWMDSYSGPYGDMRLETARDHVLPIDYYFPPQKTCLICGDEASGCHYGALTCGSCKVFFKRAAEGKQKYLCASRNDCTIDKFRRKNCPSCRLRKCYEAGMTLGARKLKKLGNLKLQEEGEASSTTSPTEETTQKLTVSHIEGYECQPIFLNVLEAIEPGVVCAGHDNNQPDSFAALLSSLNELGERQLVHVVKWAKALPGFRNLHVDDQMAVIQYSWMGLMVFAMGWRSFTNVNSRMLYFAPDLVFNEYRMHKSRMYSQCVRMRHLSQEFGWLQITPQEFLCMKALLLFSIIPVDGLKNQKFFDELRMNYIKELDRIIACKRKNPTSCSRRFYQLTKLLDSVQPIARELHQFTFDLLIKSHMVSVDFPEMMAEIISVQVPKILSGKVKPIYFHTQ
# Outline: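 With R1881 held at 0.5 nM (final), compound effects on MMTV-luciferase expression in MDA-kb2 cells were scored by luminescence after a 16 hr, 37C incubation.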
# [19] = target: Androgen receptor (Homo sapiens) (UniProt P10275); experiment: qHTS assay to identify small molecule agonists of the androgen receptor (AR) signaling pathway in the presence of an antagonist (AID 1259381; calls by dose curve; note: nearly all actives have a fitted effect of over 15% in size)
# Outline: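 Luminescent ONE-Glo read, 30min at room temperature, follows 16hr compound exposure (15 concentrations) of MDA-kb2 cells at 37C, 0% CO2, with nilutamide added at 3.0uM final.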
SMILES,Potency [1],Potency [2],outcome [3],Potency [4],outcome [5],Potency [6],Potency [7],outcome [8],Potency [9],Potency [10],Potency [11],outcome [12],outcome [13],Potency [14],Potency [15],outcome [16],Potency [17],Potency [18],Potency [19]
OCCc1ccccc1,inactive,inactive,inactive,inactive,inactive,inactive,inactive,inactive,inactive,inactive,inactive,inactive,inactive,,,,,,
Cc1cc(=O)[nH]c(=S)[nH]1,inactive,inactive,inactive,inactive,inactive,inactive,inactive,inactive,inactive,inactive,inactive,inactive,inactive,inactive,,,,,
O=NO,inactive,inactive,,inactive,inactive,inactive,inactive,inactive,inactive,inactive,inactive,inactive,inactive,,,,,,
COC(=O)[C@H](Cc1ccccc1)NC(=O)[C@@H](N)CC(=O)O (H-Asp-Phe-OMe),inactive,inactive,inactive,inactive,inactive,inactive,inactive,inactive,inactive,inactive,inactive,inactive,inactive,inactive,inactive,,,,
O=C(C1CCCCC1)N1CC(=O)N2CCc3ccccc3C2C1 (stereo unspecified),inactive,inactive,inactive,inactive,inactive,,inactive,inactive,inactive,43.2 µM (active) and inactive,inactive,,,,inactive,,,,
O=C(O)C(=O)O,inactive,inactive,,inactive,inactive,inactive,inactive,inactive,inactive and 1.22 µM (active),inactive,inactive,inactive,inactive,,inactive,,,,
CCOc1ccc(NC(=O)CC(C)O)cc1 (stereo unspecified),inactive,inactive,inactive,inactive,inactive,inactive,inactive,inactive,inactive,inactive,inactive,inactive,inactive,,,,,,
O=C(O)c1cc(N=Nc2ccc(S(=O)(=O)Nc3ccccn3)cc2)ccc1O,24.4 µM (active) and 30.6 µM (active),27.4 µM (active) and inactive,inactive,27.3 µM (active),inactive,21.8 µM (active) and 24.3 µM (active),21.8 µM (active) and 27.3 µM (active),inactive,inactive,inactive,inactive,inactive,inactive,,,inactive,inactive,,
O=C1CN(/N=C/c2ccc([N+](=O)[O-])o2)C(=O)N1,,inactive,inactive,inactive,inactive,48.6 µM (active),48.4 µM (active) and 38.6 µM (active),inactive,48.4 µM (active) and 27.3 µM (active) and inactive,,inactive,inactive,inactive,inactive,,inactive,,,
CCC1(c2ccccc2)C(=O)NCNC1=O,inactive,inactive,inactive,inactive,inactive,inactive,inactive,inactive,inactive,inactive,inactive,inactive,inactive,,,inactive,inactive,,
N=C(N)c1ccc(OCCCCCOc2ccc(C(=N)N)cc2)cc1,inactive,inactive,inactive,8.59 µM (active) and 9.26 µM (active),inactive,inactive,inactive,inactive,3.84 µM (active) and 2.33 µM (active) and 18.8 µM (active),inactive,inactive,inactive,inactive,13.6 µM (active) and 18.5 µM (active),,,,,
NC(=O)NC1NC(=O)NC1=O (stereo unspecified),inactive,inactive,inactive,inactive,inactive,inactive,inactive,inactive,inactive,inactive,inactive,inactive,inactive,,inactive,,,,
CCCCOC(=O)CC(CC(=O)OCCCC)(OC(C)=O)C(=O)OCCCC,inactive,inactive,inactive,inactive,inactive,inactive,inactive,inactive,inactive,inactive,inactive,,,,,inactive,inactive,,
CNC[C@H](O)c1cccc(O)c1,inactive,inactive,inactive,inactive,inactive,inactive,inactive,inactive,inactive,inactive,inactive,inactive,inactive,,inactive,inactive,inactive,,
O=C(O)c1cccnc1,inactive,inactive,inactive,inactive,inactive,inactive,inactive,inactive,inactive,inactive,inactive,inactive,inactive,,,inactive,inactive,,
Nc1ccc(S(=O)(=O)Nc2nccs2)cc1,inactive,inactive,inactive,inactive,inactive,inactive,inactive,inactive,inactive,inactive,inactive,inactive,inactive,inactive,,,,,
O=C(O)CCC(=O)O,inactive,inactive,inactive,inactive,inactive,inactive,inactive,inactive,inactive,inactive,inactive,inactive,inactive,inactive,,,,,
c1ccc2[nH]ccc2c1,,9.53 µM (active) and inactive,inactive,inactive,inactive,inactive,inactive,inactive,6.01 µM (active) and inactive,26.9 µM (active) and inactive,26.9 µM (active) and inactive,inactive,inactive,,7.57 µM (active) and inactive,inactive,inactive,2.39 µM (active) and inactive,inactive
